# Source: PMC4552634, “A New Set of Chemical Starting Points with Plasmodium falciparum Transmission-Blocking Potential for Antimalarial Drug Discovery” (PLoS ONE, 2015)
# Hit rate of the full screen: of about 13,000 compounds, about 3,200 (25%) showed an effect of 50% or more. Some of the results follow.
# Test system: P. falciparum stage V gametocytes
# Parameters: BacTiter-Glo ATP luminescence viability of purified stage V gametocytes in 384-well plates, per cent inhibition versus DMSO
# Conditions: 48 h, 5 µM; inhibitor
row,Structure (SMILES),% Inhibition
1,Nc1nccc2ccc(-c3ccc(Oc4ccccc4)cc3)cc12 [TCMDC-133432],19.11%
2,Nc1cc(-c2ccc(Br)cc2O)nc2ccccc12 [TCMDC-138932],61.65%
3,NCC1CCCN1Cc1ccc(-c2ccc(-c3nc4ccc(F)cc4[nH]3)cc2)cc1 (stereo not shown) [TCMDC-132994],65.53%
4,Cc1[nH]c(C)c(-c2ccc(OCc3ccc(OC(F)(F)F)cc3)nc2)c(=O)c1Br [TCMDC-135254],45.17%
5,CC(C)CCN1CCC(Oc2ccc(NC(=O)c3ccc4ncccc4c3)cc2Cl)C1 (stereo not drawn) [TCMDC-133982],6.933%
6,Cc1cc(N[C@@H](CC(C)C)C(=O)NCCc2ccccc2)nc(NCc2ccccc2C)n1 [TCMDC-134911],-9.933%
7,FC(F)(F)c1ccc2c(C=Cc3ccncc3)c[nH]c2c1 [TCMDC-137257],12.06%
8,O=C(CCC1CCCCC1=O)c1ccccc1 (stereo not drawn) [TCMDC-125845],5.946%
9,CCCCCCCn1c2c(c(=N)c3c1CCC3)CCCC2 [TCMDC-125606],41.76%
10,CCN1CCC(N(Cc2ccc(-c3ccc(C(F)(F)F)cc3)cc2)C(=O)Cn2c(CCc3cccc(F)c3F)nc(=O)c3ccccc32)CC1 [TCMDC-141048],116.3%
11,O=C(Nc1ccc(C(F)(F)F)cc1)c1ccc(S(=O)(=O)NC2CCCN(CC3CCCCC3)C2)cc1 (stereo not shown) [TCMDC-133678],5.433%
12,CN(C)[C@@H]1C(=O)C(C(N)=O)=C(O)[C@@]2(O)C(=O)C3=C(O)c4c(O)ccc(C#Cc5ccccn5)c4C[C@H]3C[C@@H]12 [TCMDC-138642],7.454%
13,O=C(Cc1cccc(Cl)c1)Nc1cccc(-c2c[nH]c3nc(Nc4cccc(OCc5ccccc5)c4)ncc23)c1 [TCMDC-134680],-43.48%
14,CC(C)(CNC(=O)[C@@H]1CCCCN1)c1nc(-c2ccc(Cl)c(O)c2)c(-c2ccncc2)[nH]1 [TCMDC-141079],-69.36%
15,Cc1cc(C2CCN(CCCCNC(=O)c3ccc(NC(=O)c4ccc(Cl)cc4)cc3)CC2)c(C)cc1OCCN(C)C [TCMDC-138316],117.2%
16,CCn1c(C(C)C)cc2c3c(N)nc(N)nc3ccc21 [TCMDC-137856],56.38%
17,COc1cc(Cn2ccc3c4c(N)nc(N)nc4ccc32)cc(OC)c1OC [TCMDC-137341],118.6%
18,COCCNCc1cccc(-c2ccc3c(Nc4cc(O)c(Cl)cc4F)ccnc3c2)c1 [TCMDC-138429],38.53%
19,CCCCCCOc1ccccc1C(=O)NCCOc1ccc(Cl)cc1 [TCMDC-124012],-9.249%
20,CO[C@H](C)[C@H](NC(=O)[C@H](CC(C)C)[C@H](CCC(F)(F)F)N(O)C=O)C(=O)Nc1nccs1 [TCMDC-138190],15.4%
21,NC(N)=NN=Cc1ccc2c(ccc3ccccc32)c1 [TCMDC-137912],86.91%
22,CC(C)NC(=O)Cn1cc(C2CCN(CC3CCN(C(=O)/C=C/c4ccc(Cl)c(Cl)c4)CC3)CC2)c2ccccc21 [TCMDC-134172],-9.49%

row,Structure (SMILES),% Inhibition
1,CNc1ccc(CNCc2ccc(-c3ccc(-c4nc5cccc(C)c5[nH]4)cc3)cc2)cc1.O=C(O)C(F)(F)F [TCMDC-132984],83.67%
2,COc1cc2nc(N(C)CC3COc4ccccc4O3)nc(N)c2cc1OC.Cl (stereo not shown) [TCMDC-131889],-22.31%
3,CS(=O)(=O)CCNc1cc(N2CCc3ncnc(Nc4ccc(OCc5cccc(F)c5)c(Cl)c4)c3C2)ncn1 [TCMDC-135477],58.91%
4,COc1ccc(NC(=O)c2ccc3cc4ccccc4cc3c2)cc1N1CCN(C)CC1 [TCMDC-138983],82.38%
5,O=C(/C=C/c1ccc(Cl)c(Cl)c1)NCCCCCN1CCCC(CNC(=O)Nc2ccc(C(F)(F)F)cc2)C1 (stereo not shown) [TCMDC-139521],91.99%
6,Cc1ccc2nc(NC#N)[nH]c2c1 [TCMDC-131394],6.156%
7,O=C(c1ccc(F)c2ccccc12)N1CCc2cc3nccc(N4CCN5CCC[C@H]5C4)c3cc21 [TCMDC-140043],23.61%
8,O=C1Nc2cccc3c2C1(CCCCCN1CC=C(c2c[nH]c4ccccc24)CC1)CCC3 (stereo not shown) [TCMDC-140570],20.32%
9,CC(C)Cn1cc(C2CCN(CCN3CCC(CNC(=O)c4ccc(NC(=O)c5cc(Cl)cc(Cl)c5)cc4)CC3)CC2)c2ccccc21 [TCMDC-138868],108.5%
10,CC1(C)N=C(N)N=C(N)N1OCOc1cc(Cl)c(Cl)cc1Cl [TCMDC-131783],42.76%
11,CC(=O)Nc1cccc(/C=C/C(=O)N2CCC(N3CCCCC3)CC2)c1 [TCMDC-141128],9.67%
12,O=C(/C=C/c1ccc(Cl)c(Cl)c1)N1CCC(CN2CCC(c3cn(CC(=O)N4CCCCC4)c4ccccc34)CC2)CC1 [TCMDC-134193],103%
13,O=C(/C=C/c1ccc(Cl)c(Cl)c1)N1CCC(C(O)CN2CCC(c3c[nH]c4ccccc34)CC2)CC1 (stereo not drawn) [TCMDC-134171],19.99%
14,COc1ccc(COc2c(OC)cc(Cc3cnc(N)nc3N)cc2OC)cc1 [TCMDC-138619],7.542%
15,COc1ccc(CCNc2nc(SCc3ccccc3Cl)nc3ccccc23)cc1OC [TCMDC-125569],33.86%
16,COc1cc2c(cc1OCCN1CCC(N3CCCC3)CC1)N(C(=O)/C=C/c1ccccc1Cl)CC2 [TCMDC-140968],80.73%
17,CCc1cccc(-n2nc(OCC(=O)NC3CCCC3)c3cccnc32)c1 [TCMDC-125160],5.355%
18,Cc1cccc2nc(-c3ccc(-c4ccc(CNCc5cnn(-c6ccccc6)n5)cc4)s3)[nH]c12.O=C(O)C(F)(F)F [TCMDC-132967],11.48%
19,Cc1cccc(-c2ccc(NC(=O)C3CCN(Cc4cccc(O)c4)CC3)cc2)c1 [TCMDC-124641],44.56%
20,O=C(/C=C/c1cccc(C(F)(F)F)c1)NCCCCCN1CCC(c2c[nH]c3ccccc23)CC1 [TCMDC-139212],-27.28%
21,CCCC1N=C(N)N=C(N)N1c1ccc(Cl)cc1 (stereo not shown) [TCMDC-131296],-9.139%
